# Among all 370,000 compounds or so, about 3,700 (1%) were called active. The sample holds actives, similar compounds and a random draw of the others, so the mix is not that of the screen.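 Rule for the calls: active = activation above the mean over all tested compounds plus 3 SD (cut at about 0.9% in these data); inactive = the rest.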
# System: Nuclear hormone receptor DAF-12 (Strongyloides stercoralis)
# Test: ssDAF-12 driven luciferase reporter activation – cell-based, luminescence, HEK293, GRIP1 co-expression, lit1-tk-luc, primary screen (AID 652126);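 note: 0% = DMSO-only wells and 100% = 3 µM delta7-dafachronic acid wells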
# Settings: HEK293 ssDAF-12/GRIP1 lit1-tk-luc reporter, at 6.8 µM, stronger effect = higher value, % of 3 µM dafachronic acid response
row,SMILES,activation
1,CN1C(=O)/C(=N/OC(=O)c2ccccc2Br)c2ccccc21,-1% (inactive)
2,C#CCCN([C@H](C(=O)OC)C(C)C)S(=O)(=O)c1ccc(F)cc1Br,-1.1% (inactive)
3,CC(C)(C)OC(=O)NCCc1ccccc1/C=C/S(=O)(=O)NCc1ccc(F)cc1,-0.76% (inactive)
4,COc1ccc2c(C(=O)c3ccc(C)cc3)n(CCC(N)=O)[n+]([O-])c2c1,0.92% (active)
5,COc1ccc(C(=O)Nc2ccc(-n3nncc3C(C)(C)C)cc2)cc1,-1.68% (inactive)
6,NC(=O)Nc1ccccc1C(=O)NCCc1ccccc1,1.06% (active)
7,CN(C(N)=NC(=O)/C=C/c1ccccc1)C(C#Cc1ccccc1)Cc1ccccc1 (stereo not given),-1.31% (inactive)
8,Cc1nc2ccc(NC(=O)C3CCCCC3)cc2s1,-1.51% (inactive)
9,Fc1ccc2nc(COCc3nc4ccc(F)cc4[nH]3)[nH]c2c1,-1.23% (inactive)
10,Cc1ccc(C)c(-n2c(SCC(=O)O)nc3sc4c(c3c2=O)CCCC4)c1,-1.01% (inactive)
11,Cc1ccc(SCCC(=O)NCc2ccccn2)cc1,-1.21% (inactive)
12,COc1ccc(C2Nc3ccccc3C(=O)N2Cc2cccs2)cc1COc1c(C)cccc1C (stereo not given),-0.82% (inactive)
13,COc1ccccc1CNC(=O)C1CCN(c2nc3ccccc3o2)CC1,-1.15% (inactive)
14,COc1ccc(-n2c(SCC(=O)OC(C)C)nnc2-c2ccccn2)cc1,-1.58% (inactive)
15,COc1ccccc1C(=O)COC(=O)CSCC(=O)Nc1cc(C)on1,1.36% (active)
16,O=C(Nc1cccc(Cl)c1)OC1CC2CC1[C@H]1CCCCN1[C@H]2Cc1ccccc1 (stereo not given in full),-1.06% (inactive)
17,CCC(C)C(=O)Nc1cc([N+](=O)[O-])ccc1Cl (stereo not given),-1.16% (inactive)
18,Brc1ccc2nc(N3CCCC3)sc2c1,1.8% (active)
19,Cc1c(C(N)=O)sc2ncn(CCOc3ccccc3)c(=O)c12,-2.14% (inactive)
20,CC(=O)c1cc(C#N)c(SCC(=O)Nc2nccs2)nc1C,-0.91% (inactive)

row,SMILES,activation
1,CCC(C)(C)NC(=O)CN(C(=O)CCC(=O)Nc1nccs1)c1ccc2c(c1)OCO2,1.27% (active)
2,CC(C)NC(=O)CSc1nnc(COc2ccccc2Cl)o1,1.16% (active)
3,COc1ccc(C(=O)NC2=NCCS2)c(OC)c1,1.63% (active)
4,COC(=O)C(C)Oc1ccc2c(-c3cccc([N+](=O)[O-])c3)cc(=O)oc2c1 (stereo not given),-1.35% (inactive)
5,CC(C)(C)c1ccc(C(=O)Nc2cc(Cl)c(Br)cc2C(=O)O)cc1,-1.31% (inactive)
6,C=C1C(C(C)C)N(C)C2=NC(c3ccccc3)CC(=O)N12 (stereo not given),-1.49% (inactive)
7,COc1ccc2c(c1)CN1CN(CCc3ccccc3)S(=O)(=O)CC21 (stereo not given),-0.04% (inactive)
8,COc1ccc(CN2C/C(=C/c3ccccc3)N3C(=O)C[C@@H](c4ccccc4)N=C23)c(OC)c1,-1.31% (inactive)
9,S=C1NC(c2ccccc2)=NCN1c1ccc(Br)cc1,-0.91% (inactive)
10,Fc1ccccc1-c1cc2cc3c(cc2cn1)OCO3,0.96% (active)
11,COc1ccccc1CCNC(=O)C1CCN(c2nc(C)cc(C)n2)CC1,-1.36% (inactive)
12,COc1cccc(C(O)Cc2nc3ccccc3n2C)c1OC (stereo not given),-1.62% (inactive)
13,CCc1nonc1NC(=O)c1oc2ccc(Cl)cc2c1C,-0.87% (inactive)
14,Cc1ccccc1CN1CCCCC(NC(=O)Nc2ccccc2F)C1=O (stereo not given),-1.37% (inactive)
15,CN(C)/C=C1/C(=O)Nc2ccccc21,1.06% (active)
16,N#Cc1ccccc1OC[C@@H](O)CN1CCC(C(O)(c2ccccc2)c2ccccc2)CC1,-0.74% (inactive)
17,CCC(=O)N1CCC(C(N)=O)(N2CCCCC2)CC1,-1.29% (inactive)
18,CCC(C)(C)NC(=O)c1cc([N+](=O)[O-])ccc1N1CCCCC1,-1.32% (inactive)
19,CCOC(=O)[C@]12CCCC3=C1N(CCC3)C(=O)[C@@H](CC(=O)N1CCSCC1)C2,0.21% (inactive)
20,CC(C)c1ccc(C=NNc2ccc([N+](=O)[O-])cn2)cc1,1.01% (active)

row,SMILES,activation
1,Cc1ccc(NC(=O)C2CCCN2C(=O)OCc2ccccc2)cc1C (stereo not given),-0.56% (inactive)
2,Cc1cc(NC(=O)CSCc2ccccc2C)no1,-1.6% (inactive)
3,O=C(C1CCN(C2CCN(Cc3ccc4cc(F)ccc4n3)CC2)CC1)N1CCCC1,0.06% (inactive)
4,O=C(CCl)NC1CCCCN(Cc2cccc(C(F)(F)F)c2)C1=O (stereo not given),-1.24% (inactive)
5,COC(CNC(=O)[C@H](Cc1ccccc1)NC1(C(=O)NC2CCCCC2)CCCCC1)OC,-1.29% (inactive)
6,Cc1ccc(NC(=O)CN2CCc3ccccc3C2)cc1C,1.3% (active)
7,COc1ccc(Cn2cc(CN3[C@@H](CC(C)C)COc4cc(Br)ccc4S3(=O)=O)nn2)cc1,-0.66% (inactive)
8,COc1ccc(-n2c(SCC(=O)Nc3ccc4c(c3)OCCO4)nnc2-c2ccc(Cl)cc2)cc1,-1.63% (inactive)
9,c1ccc(-c2cc(-c3ccccc3)[nH]n2)cc1,2.27% (active)
10,COc1cccc(-c2cnc(OC(C)(C)C)nc2OC(C)(C)C)c1,-1.2% (inactive)
11,COc1ccc(CN2C(=O)N3Cc4cc(OC)ccc4C3CS2(=O)=O)cc1 (stereo not given),-1.71% (inactive)
12,CN(C)c1cc(N)c2ccccc2n1 (tested in a mixture with another compound),-0.25% (inactive)
13,CCOC(=O)N1CCC(N2Cc3cccc(C(=O)Nc4ccc(S(=O)(=O)N(CC)CC)cc4)c3C2=O)CC1,-1.26% (inactive)
14,COc1ccccc1C1=Nc2cccc3cccc(c23)N1,-1.81% (inactive)
15,O=c1onc(-c2c(F)cccc2F)n1-c1ccccc1Cl,1.01% (active)
16,Cc1nnc(-c2ccc(Oc3ccc(C)c(C)c3)c([N+](=O)[O-])c2)o1,-0.81% (inactive)
17,CCOC(=O)C1CCN(C(=O)C(C)(C)NC(=O)Nc2ccccc2Cl)CC1,-0.72% (inactive)
18,COc1ccc([C@H]2CC(=O)C=C(c3ccc(C)cc3)C2)cc1,-0.86% (inactive)
19,O=C(CN1C(=O)C2C3C=CC(C3)C2C1=O)Nc1nc(-c2ccccn2)cs1 (stereo not given),0.32% (inactive)
20,O=C(CSc1nc2sc3c(c2c(=O)n1-c1ccccc1)CCCC3)NN=Cc1ccc(OCc2ccccc2)cc1,-0.96% (inactive)
